We go through 14 molecules from PubChem BioAssay (NCI).

Among the test systems are T-47D breast; BT-549 breast; MDA-MB-435 melanoma; SW-620 colon; MCF7 breast; HCT-116 colon; HCC-2998 colon; KM12 colon.
What all share (assay): NCI-60 one-dose screen, 48 h (100 = growth as untreated, 0 = no growth, -100 = all killed)
Settings in all cases: 10 µM unless noted

About 83,000 compounds went through this panel and 20% of them were active in at least one assay; those are over-represented in the sample as a whole.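 Values shown are percent growth following 48 h exposure of cells in 96-well plates to a single concentration of compound; below 10 was considered active.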 A number with no mark means an inactive call. Active and inactive are the calls of the source.

Regarding `CCCCCc1c(C)[nH]c(/C=C2\N=C(c3ccc[nH]3)C=C2OCc2ccccc2)c1C`, the growth was -77.7% [100 µM] (active) in the test on T-47D breast; -94.6% [100 µM] (active) with BT-549 breast; -93.9% [100 µM] (active) in the test on MDA-MB-435 melanoma; -34.7% [100 µM] (active) in the test on SW-620 colon; -73% [100 µM] (active) in the test with MCF7 breast; -94.7% [100 µM] (active) with HCT-116 colon. Besides, the figures for the growth with HCC-2998 colon and with KM12 colon were -87.8% [100 µM] (active) and -80.9% [100 µM] (active), respectively.

In the case of `COC(=O)[C@H](CCCCNC(=O)OCc1ccccc1)NC(=O)[C@@H](NC(=O)Nc1cc(C(F)(F)F)cc(C(F)(F)F)c1)C(C)C`, the growth is -57.6% [100 µM] (active) in the test with T-47D breast; 47.1% [100 µM] in the test with BT-549 breast; -86% [100 µM] (active) in the test on MDA-MB-435 melanoma; -14.6% [100 µM] (active) with SW-620 colon; -18.2% [100 µM] (active) in the test with MCF7 breast; -86.6% [100 µM] (active) in the test with HCT-116 colon. In addition, the growth is -43.4% [100 µM] (active) in the test with HCC-2998 colon and 7.99% [100 µM] (active) with KM12 colon.

Regarding `NS(=O)(=O)c1ccc(-n2ncc3c(SCc4ccccc4)ncnc32)cc1`, the growth in the test with T-47D breast is 91.6%; in the test on BT-549 breast it was 91.6%; in the test with MDA-MB-435 melanoma, 106%; with SW-620 colon it was 95.5%; in the test with MCF7 breast, 98.7%; in the test on HCT-116 colon it was 82.7%. Moreover, the growth with HCC-2998 colon was 127%; in the test with KM12 colon, 94.1%.

Turning to `CCN1CC2=C(Nc3nc(SC)[nH]c(=O)c3C2c2cc(OC)c(OC)c(OC)c2)/C(=C/c2cc(OC)c(OC)c(OC)c2)C1` (stereo not drawn), the growth was 97.5% with T-47D breast; 102% with BT-549 breast; 93.5% in the test with MDA-MB-435 melanoma; 102% in the test with SW-620 colon; 86.2% in the test with MCF7 breast; 92.6% in the test on HCT-116 colon. Besides, the growth with HCC-2998 colon was 102%; with KM12 colon it was 97.5%.

As for `COC(=O)[C@H](Cc1cn(C)cn1)NC(=O)[C@H](C)NC(=O)Nc1cc(C(F)(F)F)cc(C(F)(F)F)c1`, the growth in the test with T-47D breast is -58.7% [100 µM] (active); with BT-549 breast it was -91.6% [100 µM] (active); with MDA-MB-435 melanoma, -86.7% [100 µM] (active); in the test on SW-620 colon, -27.4% [100 µM] (active); in the test on MCF7 breast it was -60% [100 µM] (active); in the test with HCT-116 colon it was -84.2% [100 µM] (active). In addition, the growth is -88.9% [100 µM] (active) with HCC-2998 colon and -70.8% [100 µM] (active) with KM12 colon.

For `COc1cc(C2CC(c3ccc(C)cc3)=NN2C=O)ccc1OCCN(C)C` (stereo not drawn), the growth in the test with T-47D breast is 90.6%; in the test on BT-549 breast, 80.7%; in the test with MDA-MB-435 melanoma, 102%; in the test on SW-620 colon it was 96.5%; with MCF7 breast it was 92.5%; in the test with HCT-116 colon, 88.9%. In addition, the growth with HCC-2998 colon was 98.4%; with KM12 colon, 101%.

For the molecule `COC(=O)Nc1ccc2ccc3c(NC(=O)OC)ccc4ccc1c2c43` (tested in a mixture with another compound), the growth in the test with T-47D breast was 49.6%; with BT-549 breast it was 63.2%; with MDA-MB-435 melanoma it was -22.3% (active); in the test with SW-620 colon, 39.4%; in the test on MCF7 breast it was 31.4%; in the test with HCT-116 colon it was 21.7%. Besides, the results for the growth in the test on HCC-2998 colon and with KM12 colon were 57.9% and 32.7%, respectively.

Take `COC(=O)c1cc2c(/C=C3/NC(=S)NC3=O)coc2n1C`: the growth in the test on T-47D breast is 80.3%; with BT-549 breast, 72.9%; in the test on MDA-MB-435 melanoma, 94.7%; with SW-620 colon, 96.6%; with MCF7 breast, 81.3%; in the test with HCT-116 colon, 96.8%. Moreover, the growth is 103% in the test with HCC-2998 colon and 96.5% in the test on KM12 colon.

As to `O=C(CNC(=O)c1cccc2ccccc12)Nc1ccccc1Oc1ccc(O)cc1`, the growth was 36.5% [5 µM] in the test on T-47D breast; 58.5% [5 µM] with BT-549 breast; -16.1% [5 µM] (active) in the test on MDA-MB-435 melanoma; 28.9% [5 µM] in the test on SW-620 colon; 27.1% [5 µM] with MCF7 breast; 15.9% [5 µM] in the test with HCT-116 colon. In the test with KM12 colon, the growth was 30.1% [5 µM].

In the case of `O=C(NCCCl)NCCN1c2nc3ccccc3cc2Sc2cc3ccccc3nc21`, the growth in the test on T-47D breast is 69%; in the test on BT-549 breast, 40.3%; in the test with MDA-MB-435 melanoma, 58.5%; in the test on SW-620 colon, 41.3%; in the test on MCF7 breast, 18.3%; in the test on HCT-116 colon, 31.3%. Besides, the growth with KM12 colon was 71.9%.

For the molecule `Cn1ccnc1C(=O)/C=C/c1ccc(C(=O)Nc2nc3ccccc3[nH]2)cc1`, the growth in the test on T-47D breast is 49.6%; with BT-549 breast, 5.05% (active); with MDA-MB-435 melanoma, 18.8%; in the test with SW-620 colon, 5.35% (active); in the test with MCF7 breast, 19.5%; with HCT-116 colon it was 23.1%. Further, the growth in the test with HCC-2998 colon is 45.4%; with KM12 colon, 14.4%.

On to `c1cc[n+](Cc2ccnc3ccccc23)cc1`, for which the growth in the test on T-47D breast was 106%; in the test on BT-549 breast it was 112%; in the test on MDA-MB-435 melanoma it was 100%; in the test on SW-620 colon, 50.2%; with MCF7 breast, 41.1%; in the test on HCT-116 colon, 21.1%. Also, the figures for the growth in the test with HCC-2998 colon and in the test with KM12 colon were 105% and 103%, respectively.

As to `Oc1ccc(/C=N/Nc2nc3ccccc3s2)c(O)c1`, the growth in the test with T-47D breast is 26.8%; in the test with BT-549 breast it was 43.8%; in the test on MDA-MB-435 melanoma, 39.7%; with SW-620 colon, 41.9%; in the test with MCF7 breast, 26.5%; with HCT-116 colon, 25.2%. In addition, the growth with KM12 colon was 15.7%.

In the case of `C(=C1c2ccccc2-c2ccccc21)c1ccncc1`, the growth was 72.2% with T-47D breast; 38.6% with BT-549 breast; -21.7% (active) in the test on MDA-MB-435 melanoma; 17.1% in the test with SW-620 colon; 18.8% in the test on MCF7 breast; 16.4% in the test with HCT-116 colon. In addition, the growth in the test with KM12 colon was 18.5%.
